The other results are listed elsewhere or left out. No count for the full screen is at hand.
Biological target: furin, P09958
Test: furin cleavage Z-score vs untreated control; higher = more cleavage, active = 3.5 or more, inactive = 1 or less, 8 variable residues between constant flanks
Outline: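 Furin cleavage was scored on 8-mer peptides joined to a cDNA oligonucleotide and bound to magnetic beads at the N-terminus. Digestion with purified furin (1:10 enzyme:substrate, 0.01 ml, 50 mM HEPES pH 7.5, CaCl2, NaCl) lasted 7.5, 15 or 30 min. Freed DNA was tagged with adapters by PCR, sequenced and counted; the cleavage Z-score is the lowess-adjusted log count versus furin-free reactions, scaled by median absolute deviation.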

Chain of furin, P09958 (P09958 whole entry): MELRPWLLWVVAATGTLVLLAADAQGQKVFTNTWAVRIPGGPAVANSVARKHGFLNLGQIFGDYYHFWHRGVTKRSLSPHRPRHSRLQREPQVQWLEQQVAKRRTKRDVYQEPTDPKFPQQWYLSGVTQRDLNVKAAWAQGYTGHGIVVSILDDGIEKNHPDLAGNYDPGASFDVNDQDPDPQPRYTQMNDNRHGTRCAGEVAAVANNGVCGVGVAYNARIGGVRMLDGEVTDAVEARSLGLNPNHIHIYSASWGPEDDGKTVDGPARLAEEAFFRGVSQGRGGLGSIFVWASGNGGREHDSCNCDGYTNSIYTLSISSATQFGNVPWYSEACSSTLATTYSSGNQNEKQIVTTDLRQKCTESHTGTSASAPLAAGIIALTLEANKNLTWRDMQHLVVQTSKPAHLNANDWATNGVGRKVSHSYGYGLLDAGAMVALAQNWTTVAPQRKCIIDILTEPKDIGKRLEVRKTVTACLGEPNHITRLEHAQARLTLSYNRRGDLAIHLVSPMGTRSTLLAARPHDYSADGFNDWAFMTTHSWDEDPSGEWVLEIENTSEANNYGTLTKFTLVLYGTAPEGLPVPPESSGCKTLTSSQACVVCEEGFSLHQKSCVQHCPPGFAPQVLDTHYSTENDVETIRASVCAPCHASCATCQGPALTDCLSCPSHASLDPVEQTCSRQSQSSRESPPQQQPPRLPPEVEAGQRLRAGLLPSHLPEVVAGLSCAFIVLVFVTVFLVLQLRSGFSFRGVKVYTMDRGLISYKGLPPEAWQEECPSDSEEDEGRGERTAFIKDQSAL

Sequence	furin cleavage Z-score (7.5 min)	furin cleavage Z-score (15 min)	furin cleavage Z-score (30 min)
CAGLQDCTMLAGNASASA [HC1524]	1.18	0.431 (inactive)	0.816 (inactive)
CASCTTPCSGAGNASASA [HC1957]	0.117 (inactive)	-0.946 (inactive)	0.203 (inactive)
CARLYVGGPLAGNASASA [HC1500]	-0.16 (inactive)	0.662 (inactive)	0.78 (inactive)
CATGALVTPCAGNASASA [HC1374]	1.46	-0.486 (inactive)	-0.745 (inactive)
CASLLRHHNLAGNASASA [HC1385]	-0.346 (inactive)	0.336 (inactive)	0.383 (inactive)
CAIQARAKRVAGNASASA [FS-256]	4.63 (active)	3.93 (active)	4.73 (active)
CADELAAKLVAGNASASA [HC861]	-0.523 (inactive)	0.896 (inactive)	0.946 (inactive)
CAICQRVKRVAGNASASA [FS-1633]	0.73 (inactive)	-0.331 (inactive)	1.69
CAVDIRLKRVAGNASASA [FS-148]	0.517 (inactive)	1.34	1.54
CAYSHRWKRNAGNASASA [FS-112]	7.46 (active)	8.5 (active)	7.17 (active)
CALNERLKRVAGNASASA [FS-53]	2.86	3.12	3.89 (active)
CARLLRHKRMAGNASASA [FS-188]	8.79 (active)	8.2 (active)	6.11 (active)
CAVVICESAGAGNASASA [HC1531]	0.204 (inactive)	-0.473 (inactive)	1.4
CAEVVTSNWVAGNASASA [HC2221]	-0.745 (inactive)	-1.12 (inactive)	-0.494 (inactive)
CASPITYSTYAGNASASA [HC805]	0.448 (inactive)	0.103 (inactive)	-0.462 (inactive)
CADVVVVATDAGNASASA [HC876]	-1.44 (inactive)	-0.376 (inactive)	-0.463 (inactive)
CAIRTEEAIYAGNASASA [HC1487]	-0.614 (inactive)	-0.579 (inactive)	-0.877 (inactive)
CASQMETKLIAGNASASA [HC649]	1.65	0.44 (inactive)	-0.0666 (inactive)
CANTLHCPTDAGNASASA [HC449]	-0.243 (inactive)	-1.86 (inactive)	-0.583 (inactive)
CAYSHRHKRVAGNASASA [FS-903]	5.57 (active)	7.12 (active)	6.65 (active)
CAHLERHKRVAGNASASA [FS-1631]	7.08 (active)	8.35 (active)	8.68 (active)
CALAWRSGRVAGNASASA [FS-817]	-2.25 (inactive)	-0.244 (inactive)	0.218 (inactive)
CAVGLHEYPVAGNASASA [HC1235]	-0.411 (inactive)	-0.271 (inactive)	-1.96 (inactive)
